# Bioassay records from PubChem.
# KinaseGlo FLuc – blocks Kinase-Glo luciferase, a counter-screen artifact; Q27757; AID 1379; Kinase-Glo luciferase, ATP luminescence, 8 min; Potency, µM (series often up to 38.3 µM), without a hit: top-dose activity change, negative = inhibition, actives largely listed as inhibitors; hit rate 0.28% among 200,000; further: on the % scale 0 is the no-effect control and ±100 the full control effect; nearly all actives have a fitted effect of over 60% in size
#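 Substrate mix (final 50 mM imidazole pH 7.2, 50 mM KCl, 7 mM MgCl2, 10 uM ATP, 0.01% Tween 20, 0.05% BSA) plus pin-tool compound, then Kinase-Glo detection mix; 8 min ambient, luminescence read.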
# SMN2 splice enh – increases expression of the SMN2 splice variant; HEK293 SMN2-luciferase splicing reporter, luminescence, 30-36 h; Potency, µM (series often up to 46.1 µM), for inactives: at the highest dose activity change, positive = activation, hits mostly activators; hit rate 2.8% among 210,000; AID 1458; further: % of control where 0% means no effect; nearly all actives have a fitted effect of over 55% in size
#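 qHTS luciferase splicing reporter: luminescence rises when SMN2 exon 7 is included in transfected HEK293 cells. Compound exposure lasted 30-36 h at 37C, with 4.5 mM final sodium butyrate as control, followed by a ONE-Glo read.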
# Rab9 prom act – activates the Rab9 promoter; Huh7 Rab9 promoter-luciferase reporter, luminescence, 24 h; Potency, µM (doses to about 9.22 µM), for inactives: at the top dose activation, negative = inhibition, usual class: activators; hit rate 2.8% among 320,000; AID 485297; further: % of control where 0% means no effect; nearly all actives have a fitted effect of over 60% in size
#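 Huh7 reporter line, Rab9 promoter upstream of luciferase. Compound exposure 24 h at 37 °C in reduced-serum medium with 10% FBS. Read-out: luminescence.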
# NPC1 prom act – NPC1 promoter activation; Huh7 NPC1 promoter luciferase reporter, 24 h; Potency, µM (titrated, usually from 9.22 µM), without a hit: at the highest dose activation, hits mostly activators; hit rate 2.4% among 320,000; further: % of control where 0% means no effect; nearly all actives have a fitted effect of over 60% in size
#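 Compounds in DMSO were transferred onto Huh7 NPC1-luciferase reporter cells pre-incubated 2 h; after 24 h at 37 °C, Amplite reagent was dispensed and luminescence recorded 10 min later.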
# ELG1 genotox – inducers of genotoxicity in HEK293T ELG1-luciferase cells; HEK293T ELG1-luciferase reporter, luminescence, 16 h; Potency, µM (highest dose often 46 µM), without a hit: at the highest dose activity change, positive = activation, actives largely listed as activators; hit rate 1.3% among 330,000; AID 504466; further: % of control where 0% means no effect; nearly all actives have a fitted effect of over 60% in size
#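 Genotoxicity was scored as increased ELG1-luciferase reporter signal, measured by ONE-Glo luminescence (30 min, room temperature). Compound or vehicle exposure of the HEK293T reporter cells lasted 16 hr at 37°C.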
# FLuc modulator – inhibits or activates purified firefly luciferase, miR-21 counter-screen. P08659. purified FLuc, Km substrates, luminescence inhibition. Potency, µM (top dose mostly 57.5 µM), inactives show top-dose activity change, negative = inhibition, actives largely listed as inhibitors. hit rate 6.9% among 360,000. AID 588342;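 further: plate controls were vehicle for no effect and reference inhibitor for full effect; nearly all actives have a fitted effect of over 55% in size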
# Target sequence (P08659 whole entry, looked up): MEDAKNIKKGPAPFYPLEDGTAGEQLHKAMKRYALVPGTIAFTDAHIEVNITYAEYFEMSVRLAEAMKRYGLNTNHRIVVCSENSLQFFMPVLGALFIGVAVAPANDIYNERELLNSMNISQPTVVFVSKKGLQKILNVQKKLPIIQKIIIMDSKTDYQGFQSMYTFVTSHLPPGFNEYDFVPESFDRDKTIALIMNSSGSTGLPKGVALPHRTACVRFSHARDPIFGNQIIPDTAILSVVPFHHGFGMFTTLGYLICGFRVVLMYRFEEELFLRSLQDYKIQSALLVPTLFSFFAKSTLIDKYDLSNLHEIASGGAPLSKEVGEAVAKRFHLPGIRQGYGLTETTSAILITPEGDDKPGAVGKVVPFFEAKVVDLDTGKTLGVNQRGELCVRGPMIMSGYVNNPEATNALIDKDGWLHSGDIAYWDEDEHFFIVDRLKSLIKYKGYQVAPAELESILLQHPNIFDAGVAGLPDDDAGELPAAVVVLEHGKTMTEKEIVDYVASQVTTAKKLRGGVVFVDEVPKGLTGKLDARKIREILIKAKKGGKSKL
#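 Purified P. pyralis luciferase (10nM final) with 10uM D-luciferin and 10uM ATP (Km levels) in 50mM Tris acetate pH 7.5, 10mM Mg acetate, 0.01% Tween-20, 0.05% BSA; qHTS 6-point titration, ~60 µM downward; luminescence read.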
# Active calls of the source: *; ? = inconclusive; . = no result given; [ ] = remark or other dose. Rows were chosen to be rich in hits. Some 7.5% of all compounds tested hit in one or more screens of this group. The call rests on the fitted dose curve; in most records, active means well fitted curve in the direction sought with a large enough effect; inconclusive means small, poorly fitted or top-dose-only effect, or another doubt; inactive means no such curve, though single readings can be large; an effect the other way counts as inactive or inconclusive. Potency means the concentration at half of the fitted maximal effect.
SMILES,KinaseGlo FLuc,SMN2 splice enh,Rab9 prom act,NPC1 prom act,ELG1 genotox,FLuc modulator
COc1ccc(NCc2c(O)ccc3ccccc23)cc1,-4.7%[7.66 µM],-9.6%[9.22 µM],.,.,.,.
COc1cccc2sc(NN)nc12,1.4%,5.3%,2.2%,15.6%,-0.1%,?
CN1Cc2c(C(=O)OC(C)(C)C)ncn2-c2ccsc2C1=O,1.8%,.,.,.,.,.
CC(=O)Nc1sc2c(c1C(N)=O)CCCC2,-2.6%,4.8%,8.9%,-2.2%,-0.7%,2.7%
C[C@H](CO)N1C[C@H](C)[C@@H](CN(C)Cc2ccncc2)Oc2ccc(NC(=O)CCCCCC(=O)Nc3ccccc3N)cc2C1=O,.,.,.,.,2.3%,.
CCc1nc(SCC(=O)c2cccs2)c2oc3ccccc3c2n1,-3.5%,-25.5%,18.2%,0.1%,-4.4%,10.7µM*
CCN=C1NN=C(c2cc(C)n(CCc3ccccc3)c2C)CS1,6.4%,-43.2%,-0.9%,3.3%,?,-16.1%
O=C(Nc1ccc(Cl)cc1)N1CCN(c2ccccc2)CC1,-1.1%,-4.2%,11.0%,4.4%,-1.6%,?
Cc1ccc(C(=O)CC(=O)c2ccccc2)cc1,.,.,2.24µM*,2.51µM*,24.8%,9.53µM*
O=C(NCC1CCCO1)c1ccc(COc2ccccc2Br)cc1 (stereo unspecified),-0.6%,-10.3%,-6.5%,0.6%,1.8%,23.9µM*
CCC[C@@H]1C[C@@]1(CCC)C(NP(=O)(c1ccccc1)c1ccccc1)c1ccc(Cl)cc1 (stereo partly specified),-2.3%,-21.5%,.,.,.,.
CCCOc1ncnc2c1[nH]c1ccc(OC)cc12,.,.,0.562µM*,1.12µM*,?,2.39µM*
COc1ccc2nc(SCc3ccccc3C)nc(C)c2c1,1.0%,22.4µM*,?,?,?,?
Cn1cccc1-c1nc2ccc(NC(=O)c3ccc([N+](=O)[O-])cc3)cc2[nH]1,-1.4%,12.0%,3.7%,-2.7%,9.1%,-1.7%
COc1ccccc1C1=NC(c2ccc(C)cc2)N=C1C (stereo unspecified),4.3%,?,?,?,-8.4%,15.1µM*
NCCCC[C@@H](C(=O)N1CCNCC1)n1cc([C@@H](N)CC(N)=O)nn1,.,.,-0.5%,0.1%,3.2%,-2.0%
Cc1nc2cc(NCc3ccccc3O)ccc2n1Cc1ccccc1,3.6%,.,14.6%,7.7%,2.4%,23.9µM*
Cc1ccccc1OCC(=O)OCC(=O)Nc1ccc2c(c1)OCCO2,.,.,-0.5%,-1.2%,0.6%,.
CCOC(=O)c1ccc(NC(=O)Nc2ccn(C)n2)cc1,1.7%,7.8%,?,?,18.0%,?
CCCCOc1ccc(-c2ncc(C(=O)O)c(C)n2)cc1,-6.1%,14.1µM*,0.562µM*,0.501µM*,11.6%,2.39µM*
Cc1ccc(CNC(=O)CN2c3cccc4cccc(c34)S2(=O)=O)cc1,.,.,-4.9%,1.2%,0.1%,15.1µM*
O=C(N/N=C/c1cccc2ccccc12)c1cc2ccccc2o1,.,.,0.8%,-0.5%,-0.1%,?
CCN(CC)S(=O)(=O)c1cc(C(=O)Oc2cccc(-c3cnc4ccccc4n3)c2)ccc1OC,-1.6%,12.6µM*,?,?,9.8%,-17.1%
Cc1cc2oc(=O)c(CC(=O)NCCCO)c(C)c2c2occ(C(C)(C)C)c12,.,.,-0.4%,16.0%,-0.9%,10.7µM*
Cc1ccnc(OC(C(=O)O)C(OCc2ccccc2)(c2ccc(F)cc2)c2ccc(F)cc2)n1 (stereo unspecified),.,.,-5.9%,-4.3%,-8.9%,8.2%
SMILES,KinaseGlo FLuc,SMN2 splice enh,Rab9 prom act,NPC1 prom act,ELG1 genotox,FLuc modulator
O=C(O)c1cc(-c2ccc3ccccc3c2)nc2ccc(F)cc12,.,.,-2.6%[1.84 µM],-0.1%,1.5%,2.69µM*
Nc1nnc(SCc2ccc([N+](=O)[O-])cc2)s1,5.1%,-23.9%,-1.9%,0.6%,-3.9%,-2.2%
COc1cc(-c2nnc(SCCOc3cc(C)cc(C)c3)o2)cc(OC)c1OC,.,.,.,.,.,15.1µM*
CC(C)N(Cc1ccccc1)S(=O)(=O)c1n[nH]c(C(C)(C)C)n1,-1.3%[7.66 µM],-6.8%[9.22 µM],.,.,.,.
Cc1ccc(C(=O)Nc2nc(C)c(C(=O)N(C)C)s2)o1,.,.,?,29.3%,?,?
Cc1ccc(C(=O)O/N=C2\CCS(=O)(=O)c3sccc32)cc1,0.8%,6.6%,4.2%,1.0%,-2.0%,0.477µM*
CC(C)Cc1cc(C(=O)Nc2ccc(F)cc2F)no1,-15.4%,-3.0%,14.5%,12.3%,16.4µM*,10.7µM*
Cc1ccc(NC(=O)Cn2c(=O)cc(-c3ccccc3)c3c(C)nn(C)c32)c(Cl)c1,.,.,.,.,.,7.8%
C/C(N)=C(/C#N)C(=O)CSc1nnc(Nc2ccccc2)s1,1.1%,11.2µM*,2µM*,?,?,21.3µM*
O=C(NC1CCCCC1)c1noc2c1CCCCC2,-4.7%,12.6µM*,2.51µM*,2.24µM*,9.2µM*,9.53µM*
Cc1ccc(-c2nnc(Nc3ccccc3)o2)cc1,12.6µM*,0.398µM*,0.126µM*,?,0.146µM*,0.151µM*
Cc1nnc(SCC(=O)N(CCC#N)c2ccc3c(c2)OCCO3)s1,.,.,-5.6%,-0.1%,-2.7%,0.7%
CCCC(=O)Oc1c(Sc2ccc(Cl)cc2)c(C)nn1-c1ccccc1,.,-4.4%,.,.,.,10.7µM*
O=C(Nc1nnc(-c2ccccc2Cl)o1)c1nc2ccccc2s1,1.2%,10.2%,-1.9%,-0.5%,?,-4.5%
Cc1cccc(C2NC(=O)c3c(sc(C)c3C)N2)c1O (stereo unspecified),-6.2%,-1.5%,0.4%,15.8%,-0.5%,?
Cc1ccccc1OCC(=O)Nc1ccncc1,.,.,-4.3%,-5.5%,1.7%,?
CCOC(=O)c1cnc2c(-c3ccccc3)c(C)nn2c1N,3.2%,-19.2%,21.2%,21.9%,?,?
CC(C)Oc1ccc(C2c3c(oc4ccccc4c3=O)C(=O)N2CCCN2CCOCC2)cc1 (stereo unspecified),0.8%,.,13.9%,4.0%,20.6µM*,1.0%
Cc1cnn(C(=S)NCc2ccc(Cl)cc2)c1,-5.9%,-25.5%,0.8%,-0.7%,-4.8%,-13.0%
COC(=O)Cc1ccc(NC(=S)NCCC(C)C)cc1,-2.9%,9.7%,2.9%,-2.8%,-1.6%,16.9µM*
O=C(O)c1cc(-c2ccc(/C=N/Nc3ccc(Cl)cc3)o2)ccc1Cl,1.7%,0.1%,2.6%,14.0%,0.2%,10.7µM*
Cc1cc(Nc2ccc(Br)cc2)nc(C)n1,.,.,.,.,.,21.3µM*
O=C(c1ccccc1F)N1CCN(C(=O)C2CC2)CC1,.,.,-0.7%,4.9%,1.1%,0.2%
